# Measurements taken from PubChem BioAssay (Tox21).
# Where “and” joins values, the source holds several entries; their conditions need not be identical. Equal entries are not always repeated. Results filed as inconclusive are left out. Entries that show only a call come without a potency. Values without a mark were called inactive. Calls of active or inactive are those of the source. Unless noted, calls follow the shape of the dose curve; as a rule, active = well fitted curve in the direction sought with a large enough effect in the repeat runs; inconclusive = weak or mixed curves; inactive = no such curve, though single readings can be large; an effect the other way counts as inactive or inconclusive.
# Assays:
# [1] = qHTS assay to identify small molecule antagonists of the vitamin D receptor (VDR) signaling pathway - cell viability counter screen (AID 743225); also: nearly all actives have a fitted effect of over 50% in size; also: potency is read from the fitted curve at half-maximal effect
# How it was run: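 HEK293T VDR-bla; cpd + 1a,25-(OH)2D3 3 nM final, 16 h 37C/5% CO2; B/G FRET substrate 2 h RT; then CellTiter-Glo 30 min RT, luminescence.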
# [2] = qHTS assay to identify small molecule agonists of the NFkB signaling pathway - cell viability counter screen (AID 1159515; calls by dose curve; also: nearly all actives have a fitted effect of over 55% in size; also: potency is read from the fitted curve at half-maximal effect)
# How it was run: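 5 hr compound treatment of NFkB-bla ME-180 cells (2,000/well, seeded overnight beforehand), followed by reporter substrate for 1.5 hr. CellTiter-Glo added afterward; luminescence after 30 min RT.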
# [3] = qHTS assay to identify small molecule agonists of the endoplasmic reticulum stress response signaling pathway (AID 1159516; active = well fitted activation curve with a large enough effect in the signal ratio in the repeat runs, not every such curve was filed as active; the % refers to the signal ratio; also: potency is read from the fitted curve at half-maximal effect)
# How it was run: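 Reporter HeLa cells (ESRE-beta-lactamase) underwent 5 hr compound incubation at 37 C and 5% CO2 in quantitative HTS format. Detection followed 2 hr of FRET substrate loading at room temperature.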
# [4] = qHTS assay to identify small molecule antagonists of the retinoid-related orphan receptor gamma (ROR-gamma) signaling pathway - cell viability counter screen (AID 1159520); also: nearly all actives have a fitted effect of over 50% in size; also: potency is read from the fitted curve at half-maximal effect
# How it was run: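 Cytotoxicity was read from cellular ATP (CellTiter-Glo luminescence) after 16 hr at 37 C with 1 uM doxycycline induction. The inducer was added 2 hr after compound transfer to Tet-on ROR gamma CHO cells.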
# [5] = qHTS assay to identify small molecule agonists of the AP-1 signaling pathway (AID 1159526; calls by dose curve)
# [6] = qHTS assay to identify small molecule agonists of the RXR signaling pathway - cell viability counter screen (AID 1159529); also: nearly all actives have a fitted effect of over 50% in size; also: potency is read from the fitted curve at half-maximal effect;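 as to activity change, negative = cytotoxicity: HEK 293T cells carrying an RXR-alpha UAS beta-lactamase reporter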
# How it was run: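 Steps: seed RXR-alpha-UAS-bla HEK 293T cells in assay medium containing 2% charcoal-stripped FBS; incubate 5 hr; add compounds in DMSO; incubate 16 hr at 37 C; after the bla read, add CellTiter-Glo and read luminescence at 30 min.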
# [7] = qHTS assay to identify small molecule antagonists of the retinoid acid receptor (RAR) signaling pathway - cell viability counter screen (AID 1159551); also: nearly all actives have a fitted effect of over 35% in size
# How it was run: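 Seed C3RL4 cells; next day add compound, then retinol to 1 uM final; incubate 6 h at 37 C; add CellTiter-Glo; read luminescence after 30 min at RT.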
# [8] = qHTS assay to identify small molecule agonists of the retinoic acid receptor (RAR) signaling pathway (AID 1159553); settings: C3RL4 RARE luciferase reporter, agonist, 6 h; activation: at 73.3 µM (top of the series) unless noted; also: potency is read from the fitted curve at half-maximal effect
# How it was run: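 Activation of retinol signaling was monitored via a RARE luciferase reporter in C3RL4 cells. After 6 hr compound treatment at 37 C, detection reagent was added for 30 min at room temperature before luminescence reading.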
# [9] = qHTS assay to identify small molecule antagonists of the estrogen related receptor (ERR) signaling pathway - cell viability counter screen (AID 1224818);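 also: viability measured after 17.5 h of compound exposure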
# How it was run: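 In the same ERR cell assay, compound-treated wells (17.5 h, 37 C) were multiplexed with a fluorogenic viability reagent, CellTiter-Fluor, read after 30 min to flag cytotoxic substances.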
# [10] = qHTS assay to identify small molecule antagonists of the estrogen related receptor (ERR) signaling pathway (AID 1224819; also: potency is read from the fitted curve at half-maximal effect; nearly all actives have a fitted effect of over 50% in size)
# How it was run: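 qHTS in ERR cells, 2,000/well, 1536 format. Cpd (DMSO) added after 6 h settle, 18 h 37 C. One-Glo luminescence, 30 min RT.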
# [11] = qHTS assay to identify small molecule agonists of the estrogen related receptor (ERR) signaling pathway (AID 1224820)
# How it was run: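 Quantitative HTS of the LOPAC library used NTP ERR reporter cells treated 18 h at 37 C. Signal is luminescence after One-Glo addition and a 30 min room-temperature incubation.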
# [12] = system: estrogen-related receptor alpha (ERRalpha) with PGC-1alpha coactivator, human; assay: qHTS assay to identify small molecule antagonists of the estrogen related receptor signaling pathway with the pleiotropic PPARgamma coactivator (PGC) (AID 1224821; calls by dose curve)
# How it was run: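 Quantitative HTS for antagonism: PGC/ERR cells received compounds after 6 h attachment and were incubated 18 h at 37 C, with luminescence (One-Glo) as the endpoint.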
# [13] = qHTS assay to identify small molecule antagonists of the estrogen related receptor signaling pathway with the pleiotropic PPARgamma coactivator (PGC) cell viability counter screen (AID 1224822)
# How it was run: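 Compounds in DMSO, with positive and negative controls, were applied to PGC/ERR cells (2,000/well) and left 17.5 h at 37 C before CellTiter-Fluor detection.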
# [14] = qHTS assay to identify small molecule agonists of the estrogen related receptor signaling pathway with the pleiotropic PPARgamma coactivator (PGC) (AID 1224823)
# How it was run: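 Cell-based luciferase assay in the NTP-supplied PGC/ERR line, 2,000 cells/well; 18 h compound exposure at 37 C, luminescence after One-Glo.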
# [15] = qHTS assay to identify small molecule antagonists of the estrogen related receptor (ERR) signaling pathway from Tox21 library - cell viability counter screen (AID 1224834); also: nearly all actives have a fitted effect of over 30% in size; also: potency is read from the fitted curve at half-maximal effect
# How it was run: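 CellTiter-Fluor fluorescence measured; ERR cells; 17.5 h compound incubation at 37 C; 30 min reagent step.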
# [16] = qHTS assay to identify small molecule agonists of the AP-1 signaling pathway - cell viability counter screen (AID 1159525; calls by dose curve; also: nearly all actives have a fitted effect of over 55% in size)
# How it was run: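 Luminescent ATP readout (Cell Titer Glo, 30 min RT), normalised to DMSO and tetra n-octyl ammonium bromide controls. Cells were ME-180 AP-1-bla in 0.5% dialyzed FBS Opti-MEM, with a 5 h, 37 °C compound exposure.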
# [17] = target: Retinoic acid receptor RXR-alpha (Homo sapiens) (UniProt P19793); assay: qHTS assay to identify small molecule agonists of the RXR signaling pathway (AID 1159527; calls by dose curve; also: nearly all actives have a fitted effect of over 35% in size)
# How it was run: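 Cells plated at 2,000/well, rested 5 hr at 37 C, pin-dosed with DMSO compound solutions, incubated 16 hr, then loaded with B/G FRET substrate for 2 hr at RT before dual-emission fluorescence reading.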
# [18] = qHTS assay to identify small molecule antagonists of the retinoic acid receptor (RAR) signaling pathway (AID 1159552; also: nearly all actives have a fitted effect of over 50% in size)
# How it was run: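 Retinol at 1 uM final stimulated RARE-luciferase expression in C3RL4 cells exposed to test compounds for 6 hr at 37 C. Reduced luminescence, read 30 min after detection reagent, indicated pathway antagonism.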
# [19] = target: Nuclear receptor ROR-gamma (Homo sapiens) (UniProt P51449); assay: qHTS assay to identify small molecule antagonists of the retinoid-related orphan receptor gamma (ROR-gamma) signaling pathway (AID 1159521; also: nearly all actives have a fitted effect of over 50% in size; also: potency is read from the fitted curve at half-maximal effect;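 as to activity change, negative = inhibition: CHO cells with doxycycline inducible ROR-gamma driving an RORE luciferase reporter; top concentration of the series differs between compounds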)
# How it was run: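 Cells were plated, rested 4 h at 37 C, exposed to compounds for 2 h, then given 1 uM final doxycycline hyclate to induce RORγ expression. After 16 h, ONE-Glo luminescence from the ROR response element reporter was measured.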
# Sequence of Retinoic acid receptor RXR-alpha (Homo sapiens) (P19793 whole entry, looked up): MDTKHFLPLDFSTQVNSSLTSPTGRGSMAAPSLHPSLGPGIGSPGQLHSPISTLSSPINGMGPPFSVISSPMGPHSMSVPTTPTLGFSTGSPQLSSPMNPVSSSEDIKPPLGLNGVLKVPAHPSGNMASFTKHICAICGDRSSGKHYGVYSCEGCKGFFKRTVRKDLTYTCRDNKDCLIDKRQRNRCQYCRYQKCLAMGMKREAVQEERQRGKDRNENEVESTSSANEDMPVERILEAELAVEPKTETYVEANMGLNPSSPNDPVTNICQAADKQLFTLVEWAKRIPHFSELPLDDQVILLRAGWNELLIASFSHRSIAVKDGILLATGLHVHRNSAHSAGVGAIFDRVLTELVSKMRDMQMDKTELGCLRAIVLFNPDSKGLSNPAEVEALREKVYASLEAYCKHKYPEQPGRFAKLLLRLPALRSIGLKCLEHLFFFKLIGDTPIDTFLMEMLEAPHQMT
smiles,measurement,setting,value
CC[N+](CC)(CC)CCOc1ccc(/C=C/c2ccccc2)cc1,Potency,[1],inactive
same,Potency,[2],inactive
same,Potency,[3],inactive
same,Potency,[4],inactive
same,Potency,[5],inactive
same,Potency,[6],inactive
same,Potency,[7],inactive
same,Potency,[8],inactive
same,outcome,[9],inactive
same,Potency,[10],8.74 µM (active)
same,outcome,[11],inactive
same,Potency,[12],12.3 µM (active)
same,Potency,[13],inactive
same,outcome,[14],inactive
CCOC(=O)c1ccc(C2CCC(NC[C@H](O)COc3ccc(O)c(NS(C)(=O)=O)c3)CC2)cc1 (some centres not stated),Potency,[1],35.9 µM (active)
same,Potency,[2],inactive
same,Potency,[3],inactive
same,Potency,[4],inactive
same,Potency,[6],10.1 µM (active)
same,Potency,[7],inactive
same,Potency,[8],inactive
same,Potency,[15],63.3 µM (active)
FC(F)(F)c1cccc(Cl)c1,Potency,[1],inactive
same,Potency,[2],inactive
same,Potency,[3],inactive
same,Potency,[4],inactive
same,Potency,[16],inactive
same,Potency,[5],inactive
same,Potency,[17],inactive
same,Potency,[6],inactive
same,Potency,[7],inactive
same,Potency,[18],inactive
same,Potency,[8],inactive
same,Potency,[15],inactive
CC(C)(C)C1CCC(=O)CC1,Potency,[1],inactive
same,Potency,[2],54.9 µM (active)
same,Potency,[3],inactive
same,Potency,[4],inactive
same,Potency,[19],inactive
same,Potency,[16],inactive
same,Potency,[6],inactive
same,Potency,[7],inactive
same,Potency,[18],inactive
same,Potency,[15],inactive
C#C[C@]1(OC(C)=O)CC[C@H]2[C@@H]3CCC4=C[C@@H](OC(C)=O)CC[C@@H]4[C@H]3CC[C@@]21C,Potency,[1],inactive
same,Potency,[2],inactive
same,Potency,[3],inactive
same,Potency,[4],inactive
same,Potency,[19],33.5 µM (active)
same,Potency,[7],inactive
same,Potency,[8],inactive
OCC(F)(F)F,Potency,[1],inactive
same,Potency,[2],inactive
same,Potency,[3],inactive
same,Potency,[4],inactive
same,Potency,[19],inactive
same,Potency,[16],inactive
same,Potency,[17],inactive
same,Potency,[6],inactive
same,Potency,[7],inactive
C=C(CC)C(=O)c1ccc(OCC(=O)O)c(Cl)c1Cl,Potency,[1],inactive
same,Potency,[2],inactive
same,Potency,[3],inactive
same,Potency,[4],inactive
same,Potency,[19],54.1 µM (active)
same,Potency,[16],inactive
same,Potency,[6],inactive
same,Potency,[7],inactive
same,Potency,[15],inactive
c1ccsc1,Potency,[1],inactive
same,Potency,[2],inactive
same,Potency,[3],inactive
same,Potency,[4],inactive
same,Potency,[19],inactive
same,Potency,[16],inactive
same,Potency,[5],inactive
same,Potency,[6],inactive
same,Potency,[7],inactive
same,Potency,[15],inactive
CN(C)C(=O)COC(=O)Cc1ccc(OC(=O)c2ccc(N=C(N)N)cc2)cc1,Potency,[1],inactive
same,Potency,[2],inactive
same,Potency,[3],inactive
same,Potency,[4],inactive
same,Potency,[16],inactive
same,Potency,[5],inactive
same,Potency,[17],inactive
same,Potency,[6],inactive
same,Potency,[7],inactive
same,Potency,[15],inactive
C=C(C)C(=O)OCCCCCCCCCC,Potency,[1],inactive
same,Potency,[2],inactive
same,Potency,[3],inactive
same,Potency,[4],inactive
same,Potency,[19],inactive
same,Potency,[16],inactive
Cc1c2ccccc2c(C)c2c1ccc1ccccc12,Potency,[1],43.2 µM (active) and 19.5 µM (active)
same,Potency,[2],12.2 µM (active)
same,Potency,[3],43.2 µM (active)
same,Potency,[4],60.5 µM (active) and 27.3 µM (active)
same,Potency,[19],24.1 µM (active) and 21.7 µM (active)
same,Potency,[16],inactive
same,Potency,[6],19.3 µM (active) and 19.5 µM (active)
same,Potency,[7],inactive
same,Potency,[8],54.5 µM (active)
same,Potency,[15],27 µM (active) and 54.5 µM (active)
CC(C)Cn1cnc2c(N)nc3ccccc3c21,Potency,[1],inactive
same,Potency,[2],inactive
same,Potency,[3],inactive
same,"activity, negative = cytotoxicity",[4],-2.84% [at 19 µM]
same,"activity change, negative = inhibition",[19],5.43% [at 19 µM]
same,"viability change, negative = cytotoxic",[16],9.4% [at 15.8 µM]
same,activation,[17],13.7% [at 15.8 µM]
same,"activity change, negative = cytotoxicity",[6],1.15% [at 15.8 µM]
same,"activity change, negative = cytotoxicity",[7],-0.222% [at 19 µM]
same,"activity, negative = inhibition",[18],2.71% [at 19 µM]
same,Potency,[8],inactive
same,"viability change, negative = cytotoxic",[15],-3.99% [at 19 µM]
CC(C)(C)NSc1nc2ccccc2s1,Potency,[1],inactive
same,Potency,[2],inactive
same,Potency,[3],inactive
same,Potency,[4],inactive
same,Potency,[19],inactive
same,Potency,[16],inactive
same,Potency,[6],inactive
same,Potency,[7],inactive
same,activation,[8],7.05% [at 94.8 µM] (active)
same,Potency,[15],inactive
C=CCCC(=O)/C=C/C1C(C)=CCCC1(C)C (configuration not stated),Potency,[1],inactive
same,Potency,[2],inactive
same,Potency,[3],inactive
same,Potency,[4],inactive
same,Potency,[16],inactive
same,Potency,[5],inactive
same,Potency,[17],inactive
same,Potency,[7],inactive
same,Potency,[18],inactive
same,Potency,[8],inactive
same,Potency,[15],inactive
CC/C=C\CCCCCO,Potency,[1],inactive
same,Potency,[2],inactive
same,Potency,[3],inactive
same,Potency,[4],inactive
same,Potency,[19],inactive
same,Potency,[16],inactive
same,Potency,[5],inactive
same,Potency,[6],inactive
same,Potency,[7],inactive
O=C(O)c1cccc(C(F)(F)F)c1,Potency,[1],inactive
same,Potency,[2],inactive
same,Potency,[3],inactive
same,Potency,[4],inactive
same,Potency,[16],inactive
same,Potency,[5],inactive
same,Potency,[6],inactive
same,Potency,[7],inactive
same,Potency,[15],inactive
CCN1C(=O)c2ccccc2C1Nc1ccc(OCCN2CCCCC2)cc1 (configuration not stated),Potency,[1],inactive
same,Potency,[2],inactive
same,Potency,[3],inactive
same,Potency,[4],inactive
same,Potency,[16],inactive
same,Potency,[5],inactive
same,Potency,[17],inactive
same,Potency,[6],inactive
same,Potency,[7],inactive
same,Potency,[8],inactive
same,Potency,[15],inactive
